Our source for the growth values is PubChem BioAssay (NCI).

Compounds without any hit were thinned out: in the full panel of roughly 83,000, 20% have a hit.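 Single-concentration screen, 48 h exposure, 96-well plates. Endpoint: percent growth. Below 10 = active.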 A number with no mark means an inactive call. Active and inactive are the calls of the source.

Assay in all cases: NCI-60 one-dose screen, 48 h (100 = growth as untreated, 0 = no growth, -100 = all killed)
What all share (conditions): 10 µM unless noted

In assay [1] the test system is SK-MEL-2 melanoma.
Assay [2] concerns EKVX NSCLC.
Assay [3] concerns SN12C renal.
The subject of assay [4] is UO-31 renal.
Assay [5] relates to TK-10 renal.
In assay [6] the test system is ACHN renal.
Assay [7] deals with CAKI-1 renal.
The test system of assay [8] is A498 renal.
Assay [9] has as its system CCRF-CEM leukemia.
Assay [10] concerns MOLT-4 leukemia.
Assay [11] relates to RPMI-8226 leukemia.
Assay [12] has as its system OVCAR-8 ovarian.
Assay [13] deals with OVCAR-5 ovarian.
The subject of assay [14] is OVCAR-4 ovarian.
In assay [15] the test system is SK-OV-3 ovarian.
The subject of assay [16] is IGROV1 ovarian.
The test system of assay [17] is OVCAR-3 ovarian.
Assay [18] concerns HS 578T breast.
Assay [19] concerns NCI/ADR-RES ovarian.
Assay [20] deals with SR leukemia.

Consider `CCCCC#Cc1c(I)n(C)c(=O)[nH]c1=O`, for which the growth is 63.2% in assay [1]; 52.9% in assay [2]; 39.4% in assay [3]; -78% (active) in [4]; 50% in [5]; -75.7% (active) in assay [6]. Besides, the growth in assay [7] was -54.2% (active); in [8] it was 94.2%; in assay [9], -51.4% (active); in assay [10], -61.1% (active); in assay [11] it was 19.2%; in assay [12] it was -12.4% (active). The growth was 80.2% in assay [13]; -80.2% (active) in assay [14]; 95.5% in assay [15]; -92.5% (active) in assay [16]; -90.7% (active) in assay [17]; -6.87% (active) in [18]. In addition, the growth in assay [19] was 85.7%.

As for `N#Cc1ccc(O)c(C2=NCC(Cc3ccccc3)O2)c1` (configuration not stated), the growth in assay [1] was 38.8%; in assay [2], 45%; in assay [3], 51.9%; in assay [4] it was 22%; in assay [5], 51.4%; in assay [6], 38.6%. Moreover, the growth in assay [7] was 12.9%; in assay [8], 84.9%; in [9], 33.6%; in assay [20], 60.8%; in assay [11], 55.3%; in [12], 37%. For the same compound, the growth in assay [13] was 79.7%; in assay [14], 22.3%; in assay [15], 50.9%; in [16], 43.2%; in [17] it was 16.1%; in assay [18], 90.7%. The growth in assay [19] was 0.317% (active).

Turning to `O=C(Nc1ccc(Cl)cc1)Oc1c(Cl)c(Cl)c(Cl)c(Cl)c1Cl`, the growth is 95.7% in assay [1]; 80.6% in [2]; 97.6% in [3]; 78.5% in assay [4]; 115% in assay [5]; 87.9% in assay [6]. Also, the growth is 86.1% in [7]; 74.6% in assay [8]; 92.1% in assay [9]; 93.6% in assay [20]; 90.5% in [11]; 99.9% in assay [12]. Besides, the growth in assay [13] was 94.6%; in [14] it was 88.6%; in [15], 90%; in [16] it was 85.9%; in assay [17], 98.8%; in assay [18] it was 87.8%. The growth in [19] is 94%.

With `COc1cc(OC)cc(-c2ccc(-c3ccc(C(=N)N)o3)o2)c1`, the growth was 88.1% in assay [1]; 85.2% in assay [2]; 53% in assay [3]; 67.3% in assay [4]; 83.7% in assay [5]; 72.6% in assay [6]. The growth in [7] was 81.3%; in [8], 68.5%; in [9], 48.3%; in [20], -17.3% (active); in [11] it was 20.6%; in assay [12], 64.3%. In addition, the growth is 83.5% in assay [13]; 85.5% in assay [14]; 88.2% in assay [15]; 58.1% in [16]; 25.7% in [17]; 78% in [18]. The growth in [19] is 68.9%.

`O=C1c2ccccc2C(=O)c2c1c(C(=O)NCc1ccccc1)c1ccccn21`: the growth in [1] is 87.8%; in [2], 105%; in assay [3], 107%; in [4] it was 89.8%; in assay [5], 97.2%; in [6], 103%. The growth in assay [7] is 91.7%; in [8] it was 95.6%; in assay [9], 90.2%; in [20] it was 90.9%; in assay [11], 95.8%; in assay [12] it was 93.9%. The growth in [13] was 111%; in assay [14], 105%; in assay [15], 102%; in [16], 97.8%; in assay [17] it was 116%; in assay [18], 97.9%. In assay [19], the growth is 103%.

For the compound `COc1cc(OC)c(C(=O)C(CN(C)C)CN(C)C)cc1OC`, the growth in [1] was 105%; in assay [2], 20.3%; in assay [3], 107%; in assay [4] it was 10.4%; in assay [5], -79.2% (active); in assay [6], -87.6% (active). Further, the growth in assay [7] is 20.3%; in [8], 113%; in assay [9], -58.1% (active); in assay [20], -49.3% (active); in [11] it was -18.1% (active); in assay [12], 104%. The growth in assay [13] is 110%; in assay [14], 54.1%; in assay [15], 85.1%; in assay [16], 109%; in [17], 1.07% (active); in assay [18] it was 108%. In assay [19], the growth was 94.3%.

For the compound `Cc1c(CC(=S)N2CCOCC2)nnn1-c1cccc(C(F)(F)F)c1`, the growth in assay [1] is 111%; in assay [2] it was 104%; in [3] it was 103%; in assay [4], 82.9%; in assay [5] it was 104%; in assay [6], 106%. Moreover, the growth was 93.2% in [7]; 102% in assay [8]; 103% in assay [9]; 105% in assay [20]; 103% in assay [11]; 104% in [12]. Further, the growth in assay [13] was 97.8%; in assay [14] it was 103%; in assay [15], 108%; in [16], 104%; in assay [17] it was 110%; in assay [18] it was 99.9%. Besides, in assay [19], the growth was 105%.

Take `COc1ccc(C(O)c2cc3c(N)c(C(=O)Nc4cccc(Cl)c4C)sc3nc2C)cc1` (configuration not stated): the growth in [1] is 17%; in assay [2] it was 35%; in assay [3], 13.6%; in assay [4], 17.9%; in assay [5], 44.1%; in [6] it was 24.7%. Further, the growth is 13.8% in assay [7]; -24.7% (active) in assay [8]; 10.1% in [9]; 15.2% in assay [10]; -2.02% (active) in [11]; 10.1% in assay [12]. The growth in assay [13] was 35.5%; in assay [14], 25.7%; in assay [15] it was 11.6%; in assay [16] it was 10.7%; in assay [17], -11% (active); in assay [18] it was 13.6%. The growth in assay [19] is 7.99% (active).
